From ChEMBL document CHEMBL3988442, “University of Dundee, Small-Polar-MMV Screening Library” (2021) come the findings set out here.

Molecules are shown by their SMILES. For some assays here: Results with a measured potency or affinity are listed apart.

Holding throughout (design): scale not given: direction of the effect not stated beside the values
Assay [1] has as its target Protein translocase subunit SecA (Escherichia coli (strain K12)) (UniProt P10408). Briefly: Assay to Identify E. coli SecA ATPase Inhibitors. The assay is classed as functional. Conditions: 30 µM.
Assay [2] deals with T1, Ubiquitin-activating enzyme e1, putative (Leishmania donovani (strain BPK282A1)) (UniProt E9BSI1).
T1 sequence (whole entry): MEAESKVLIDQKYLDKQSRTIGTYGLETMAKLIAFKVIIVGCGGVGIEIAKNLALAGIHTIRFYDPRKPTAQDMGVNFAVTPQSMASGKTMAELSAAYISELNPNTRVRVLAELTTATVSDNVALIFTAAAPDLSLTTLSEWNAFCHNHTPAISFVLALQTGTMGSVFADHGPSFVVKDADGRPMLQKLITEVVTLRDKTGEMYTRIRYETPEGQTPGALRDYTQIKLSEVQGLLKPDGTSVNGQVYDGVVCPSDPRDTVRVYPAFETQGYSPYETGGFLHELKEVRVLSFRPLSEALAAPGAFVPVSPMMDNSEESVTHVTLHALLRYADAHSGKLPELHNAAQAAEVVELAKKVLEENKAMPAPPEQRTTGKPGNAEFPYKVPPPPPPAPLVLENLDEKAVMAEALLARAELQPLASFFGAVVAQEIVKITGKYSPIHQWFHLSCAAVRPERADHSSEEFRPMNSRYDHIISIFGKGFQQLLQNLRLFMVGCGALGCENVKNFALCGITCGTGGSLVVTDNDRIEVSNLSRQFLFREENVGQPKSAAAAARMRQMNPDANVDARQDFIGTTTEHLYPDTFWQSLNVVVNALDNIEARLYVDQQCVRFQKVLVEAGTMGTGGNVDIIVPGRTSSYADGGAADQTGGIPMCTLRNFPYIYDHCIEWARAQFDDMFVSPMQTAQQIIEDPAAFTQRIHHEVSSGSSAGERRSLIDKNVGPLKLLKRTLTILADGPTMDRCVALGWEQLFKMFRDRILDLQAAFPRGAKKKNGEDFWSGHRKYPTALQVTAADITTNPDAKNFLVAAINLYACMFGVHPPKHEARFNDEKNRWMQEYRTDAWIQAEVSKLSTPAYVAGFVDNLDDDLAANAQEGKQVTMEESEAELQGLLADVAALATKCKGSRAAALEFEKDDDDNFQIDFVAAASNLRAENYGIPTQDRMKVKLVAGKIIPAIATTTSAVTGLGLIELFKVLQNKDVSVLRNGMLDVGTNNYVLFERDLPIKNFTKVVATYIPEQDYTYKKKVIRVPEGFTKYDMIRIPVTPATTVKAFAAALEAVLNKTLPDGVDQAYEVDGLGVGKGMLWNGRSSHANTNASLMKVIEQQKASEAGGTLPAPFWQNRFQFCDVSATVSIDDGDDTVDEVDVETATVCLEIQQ
Briefly: Leishmania donovani Ubiquitin Activating Enzyme (LdE1). The format is functional. Conditions: 30 µM.

The target in assay [3] is AMP-activated protein kinase, AMPK (Homo sapiens) (UniProt P54646+O43741+P54619+Q9UGJ0+Q9Y478+Q13131+Q9UGI9). Briefly: AMP-dependent Kinase enzyme assay. An in vitro enzyme assay that detects ADP turnover that is directly proportional to AMPK activity. This uses naive AMPK that is activated during the assay with MK-8722. The format is functional. The conditions noted are these: 30 µM.

For assay [4], the target named is Sialic acid-binding Ig-like lectin 9 (Homo sapiens) (UniProt Q9Y336). Briefly: Hs-Siglec9 ALPHAscreen SOP 20170721. The conditions noted are these: 10 µM. Background: Bead proximity is the source of the signal in Alpha formats.
For assay [5], the system named is Trypanosoma cruzi. In words: Trypanosoma cruzi phosphomannomutase and mannose-1-phosphate guanylyltransferase assay. The assay is classed as functional. The conditions noted are these: 10 µM.
Assay [6] addresses T2, Arginase-2, mitochondrial (Homo sapiens) (UniProt P78540).
T2 sequence (whole entry): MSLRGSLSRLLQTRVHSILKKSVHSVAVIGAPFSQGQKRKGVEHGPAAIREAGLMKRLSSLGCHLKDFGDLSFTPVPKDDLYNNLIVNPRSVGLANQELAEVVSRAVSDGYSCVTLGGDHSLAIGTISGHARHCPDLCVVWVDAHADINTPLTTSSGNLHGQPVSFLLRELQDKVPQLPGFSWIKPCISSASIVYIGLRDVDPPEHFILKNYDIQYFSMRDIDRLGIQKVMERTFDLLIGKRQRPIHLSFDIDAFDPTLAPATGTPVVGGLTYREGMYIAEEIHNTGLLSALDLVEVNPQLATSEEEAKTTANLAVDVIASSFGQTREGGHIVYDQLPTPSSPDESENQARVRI
Briefly: in vitro enzyme assay to detect the production of urea directly proportional to the activity of Arginase II. Also: in the data most compounds retested in dose-response had high values. Conditions: 33.3 µM. The format is functional.

Assay [7] has as its target T3, Proteasome subunit beta (Trypanosoma cruzi) (UniProt O96673).
T3 sequence (whole entry): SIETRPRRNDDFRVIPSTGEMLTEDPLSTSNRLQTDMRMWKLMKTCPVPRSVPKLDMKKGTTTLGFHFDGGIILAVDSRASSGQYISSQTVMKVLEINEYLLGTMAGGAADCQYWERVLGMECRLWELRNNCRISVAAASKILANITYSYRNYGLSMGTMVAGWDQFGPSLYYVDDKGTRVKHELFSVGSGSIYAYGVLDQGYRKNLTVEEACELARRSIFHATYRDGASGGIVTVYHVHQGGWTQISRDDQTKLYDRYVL
Briefly: Trypanosoma cruzi proteasome chymotrypsin-like activity (TcProtChymo) assay. Also: in the data most compounds retested in dose-response had high values. The format is functional. Conditions: 9.37 µM.

For assay [8], the species on record is Homo sapiens. In words: To identify inhibition of the IFN signalling (Jak-Stat) pathway via expression of an eGFP reporter gene under the control of an IFN-stimulated response element (ISRE) containing MxA promoter. Conditions: 30 µM. The format is functional. In general terms: In a reporter assay the amount or activity of a reporter protein is the signal.

For assay [9], the target named is T4, Tyrosyl-tRNA synthetase, putative (Trypanosoma cruzi (strain CL Brener)) (UniProt Q4DSP6).
T4 sequence (whole entry): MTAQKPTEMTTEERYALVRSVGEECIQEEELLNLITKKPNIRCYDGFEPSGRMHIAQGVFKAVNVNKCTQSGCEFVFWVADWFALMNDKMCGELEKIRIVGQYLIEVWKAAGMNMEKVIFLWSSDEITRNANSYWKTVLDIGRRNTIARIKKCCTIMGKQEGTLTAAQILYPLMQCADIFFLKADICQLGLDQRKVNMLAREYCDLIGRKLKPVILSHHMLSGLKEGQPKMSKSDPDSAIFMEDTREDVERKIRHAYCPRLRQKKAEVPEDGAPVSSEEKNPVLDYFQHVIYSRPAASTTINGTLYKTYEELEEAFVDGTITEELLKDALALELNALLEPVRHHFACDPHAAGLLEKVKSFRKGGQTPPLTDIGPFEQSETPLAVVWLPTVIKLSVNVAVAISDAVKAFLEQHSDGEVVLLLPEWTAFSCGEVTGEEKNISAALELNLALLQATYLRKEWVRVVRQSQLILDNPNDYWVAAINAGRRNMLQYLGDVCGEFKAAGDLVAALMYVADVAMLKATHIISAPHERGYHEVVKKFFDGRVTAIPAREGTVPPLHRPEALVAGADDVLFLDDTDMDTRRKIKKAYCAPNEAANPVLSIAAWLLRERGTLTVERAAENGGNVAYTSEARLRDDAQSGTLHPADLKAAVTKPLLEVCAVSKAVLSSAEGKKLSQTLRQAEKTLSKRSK
In words: Trypanosoma cruzi tyrosyl tRNA synthetase (TcYRS) _High Tyrosine SOP. Also: in the data most compounds retested in dose-response had high values. The format is functional. Conditions: 30 µM.

The target in assay [10] is T4, Tyrosyl-tRNA synthetase, putative (Trypanosoma cruzi (strain CL Brener)). In words: Trypanosoma cruzi tyrosyl tRNA synthetase (TcYRS) SOP. The assay is classed as functional. Conditions: 30 µM.
The target in assay [11] is Chromo domain-containing protein 1 (Saccharomyces cerevisiae (strain ATCC 204508 / S288c) (Baker's yeast)) (UniProt P32657). Briefly: ScCHD-1 Enzyme Inhibition Assay. Also: in the data most compounds retested in dose-response had high values. Conditions: 30 µM. The format is functional.
Sequence of Chromo domain-containing protein 1 (Saccharomyces cerevisiae (strain ATCC 204508 / S288c) (Baker's yeast)) (P32657 whole entry, the tested form may be a part): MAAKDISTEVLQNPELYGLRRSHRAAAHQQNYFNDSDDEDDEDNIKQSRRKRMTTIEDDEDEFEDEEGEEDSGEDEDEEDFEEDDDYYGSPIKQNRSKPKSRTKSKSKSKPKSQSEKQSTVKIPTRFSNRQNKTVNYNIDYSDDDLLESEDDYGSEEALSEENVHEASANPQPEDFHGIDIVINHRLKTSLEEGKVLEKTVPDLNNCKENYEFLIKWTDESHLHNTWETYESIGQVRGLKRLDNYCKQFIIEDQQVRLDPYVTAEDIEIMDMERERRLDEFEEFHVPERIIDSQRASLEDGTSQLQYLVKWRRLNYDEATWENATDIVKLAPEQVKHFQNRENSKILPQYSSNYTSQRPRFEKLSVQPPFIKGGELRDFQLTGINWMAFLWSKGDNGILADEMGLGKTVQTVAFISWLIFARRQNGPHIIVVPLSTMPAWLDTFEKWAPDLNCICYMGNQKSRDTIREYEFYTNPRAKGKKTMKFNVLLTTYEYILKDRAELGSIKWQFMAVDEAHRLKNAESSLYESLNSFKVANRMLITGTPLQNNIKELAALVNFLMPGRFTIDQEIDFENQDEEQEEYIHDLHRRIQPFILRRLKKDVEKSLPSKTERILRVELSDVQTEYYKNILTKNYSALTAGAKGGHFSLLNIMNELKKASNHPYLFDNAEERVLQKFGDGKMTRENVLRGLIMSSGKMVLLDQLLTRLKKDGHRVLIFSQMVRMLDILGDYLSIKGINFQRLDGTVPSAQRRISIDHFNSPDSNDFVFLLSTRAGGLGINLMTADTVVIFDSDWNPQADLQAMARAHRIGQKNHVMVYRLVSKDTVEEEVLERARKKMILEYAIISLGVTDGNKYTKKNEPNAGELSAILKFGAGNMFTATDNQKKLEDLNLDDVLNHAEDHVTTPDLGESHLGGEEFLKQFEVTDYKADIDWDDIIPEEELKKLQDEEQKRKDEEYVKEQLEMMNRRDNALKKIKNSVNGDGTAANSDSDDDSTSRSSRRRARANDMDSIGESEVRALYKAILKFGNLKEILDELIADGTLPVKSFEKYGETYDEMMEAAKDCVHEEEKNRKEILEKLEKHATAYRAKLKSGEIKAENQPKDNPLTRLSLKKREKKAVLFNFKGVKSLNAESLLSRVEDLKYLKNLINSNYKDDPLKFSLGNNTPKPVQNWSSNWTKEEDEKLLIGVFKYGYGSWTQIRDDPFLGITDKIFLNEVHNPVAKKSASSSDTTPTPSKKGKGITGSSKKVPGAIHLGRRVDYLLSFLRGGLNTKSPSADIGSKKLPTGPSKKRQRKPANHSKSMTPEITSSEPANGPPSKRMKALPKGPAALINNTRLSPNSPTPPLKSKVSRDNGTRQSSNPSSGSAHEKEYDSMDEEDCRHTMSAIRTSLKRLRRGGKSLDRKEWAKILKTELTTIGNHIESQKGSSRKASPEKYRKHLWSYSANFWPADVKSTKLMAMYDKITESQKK

Sequence of Sialic acid-binding Ig-like lectin 9 (Homo sapiens) (Q9Y336 whole entry): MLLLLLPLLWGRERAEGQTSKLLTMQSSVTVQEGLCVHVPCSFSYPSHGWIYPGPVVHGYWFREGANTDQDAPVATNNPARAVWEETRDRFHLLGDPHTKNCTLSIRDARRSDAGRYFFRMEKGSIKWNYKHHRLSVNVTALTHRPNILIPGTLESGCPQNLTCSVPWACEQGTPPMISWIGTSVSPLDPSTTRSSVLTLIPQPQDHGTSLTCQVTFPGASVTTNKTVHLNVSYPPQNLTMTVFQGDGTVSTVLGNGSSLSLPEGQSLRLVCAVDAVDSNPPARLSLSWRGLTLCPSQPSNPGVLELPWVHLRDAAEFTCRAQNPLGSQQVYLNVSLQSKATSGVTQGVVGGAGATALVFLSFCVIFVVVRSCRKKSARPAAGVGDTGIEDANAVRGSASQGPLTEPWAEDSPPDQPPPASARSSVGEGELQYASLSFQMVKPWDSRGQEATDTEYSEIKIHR
Sequence of Protein translocase subunit SecA (Escherichia coli (strain K12)) (P10408 whole entry): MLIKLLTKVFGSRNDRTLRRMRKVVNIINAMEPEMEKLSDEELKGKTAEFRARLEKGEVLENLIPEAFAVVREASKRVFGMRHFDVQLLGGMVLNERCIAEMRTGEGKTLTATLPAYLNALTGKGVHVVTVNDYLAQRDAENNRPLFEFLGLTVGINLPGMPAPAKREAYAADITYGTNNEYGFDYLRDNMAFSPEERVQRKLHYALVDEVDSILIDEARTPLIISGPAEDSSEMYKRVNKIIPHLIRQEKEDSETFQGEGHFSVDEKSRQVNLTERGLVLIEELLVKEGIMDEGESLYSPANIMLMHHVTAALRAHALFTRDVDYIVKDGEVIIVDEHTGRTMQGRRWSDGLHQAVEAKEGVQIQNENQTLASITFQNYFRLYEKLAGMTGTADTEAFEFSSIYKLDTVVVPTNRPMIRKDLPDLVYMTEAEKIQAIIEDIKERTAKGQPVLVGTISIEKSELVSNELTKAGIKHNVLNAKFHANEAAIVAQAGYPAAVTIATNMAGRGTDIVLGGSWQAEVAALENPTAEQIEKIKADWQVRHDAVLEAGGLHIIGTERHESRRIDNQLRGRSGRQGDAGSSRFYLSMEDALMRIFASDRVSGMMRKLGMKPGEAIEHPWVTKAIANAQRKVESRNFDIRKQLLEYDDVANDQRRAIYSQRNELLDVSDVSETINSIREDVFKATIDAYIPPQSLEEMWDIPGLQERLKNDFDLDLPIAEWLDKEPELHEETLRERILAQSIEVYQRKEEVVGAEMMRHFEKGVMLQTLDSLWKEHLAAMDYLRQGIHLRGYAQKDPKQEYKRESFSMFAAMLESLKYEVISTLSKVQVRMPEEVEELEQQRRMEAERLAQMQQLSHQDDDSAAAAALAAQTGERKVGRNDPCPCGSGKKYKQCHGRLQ

With `CN(Cc1nnc2n1CCC2)C(=O)NCCc1ccc2c(c1)OCO2`, the Percent Effect in [1] was -3.06%; in [2], 21.6%; in assay [3], -5.22%; in [4], -0.223%; in assay [5], -5.38%; in [6] it was -2.4%. The Percent Effect in assay [7] is 10.6%; in assay [8] it was 18.3%; in assay [9] it was 7.39%; in [10], 16.1%; in assay [11], -6.24%.

For the molecule `Cc1nc(CN2CCC3(CCCN(Cc4cnn(C)c4)C3)C2=O)cs1` (stereo not given), the Percent Effect is 2.6% in assay [1]; 10.7% in assay [2]; -6.96% in assay [3]; 4.34% in [4]; -5.79% in [5]; -57.2% in assay [6]. Further, the Percent Effect in assay [7] was 10.3%; in assay [8], -6.36%; in assay [9], 3.12%; in assay [10] it was 10%; in assay [11] it was -5.7%.

Take `COCCN1CCC(NC(=O)C2(c3cc(C)cc(C)c3)CC2)CC1`: the Percent Effect was -5.08% in assay [1]; 0% in [2]; -4.53% in assay [3]; -1.6% in assay [4]; -1.59% in assay [5]; 0.719% in assay [6]. Moreover, the Percent Effect in assay [7] is -1.95%; in assay [8], -10.6%; in assay [9] it was 1.48%; in [10] it was -1.24%; in assay [11], 6.15%.

`Cc1cc(N2CCN(Cc3ccc(-c4cc[nH]n4)o3)CC2)cc(C)n1`: the Percent Effect in [1] was -5.81%; in assay [2] it was 13.3%; in assay [3], -25.4%; in assay [4], 33.9%; in assay [5], 10.2%; in assay [6], 10.9%. For the same molecule, the Percent Effect was 12.7% in assay [7]; 9.15% in assay [8]; 3.83% in [9]; 13.6% in assay [10]; -5.59% in [11].

As to `CCC1=N[C@@]2(CC[C@@H]3CN(Cc4ccc(Cl)cc4)C[C@@H]32)C(=O)N1`, the Percent Effect was -2.1% in [1]; 2.7% in assay [2]; 2.16% in [3]; -3.03% in [4]; -7.72% in [5]; -0.955% in assay [6]. Also, the Percent Effect in assay [7] amounted to 20.3%; in [8] it was 3.29%; in assay [9], 2.16%; in [10] it was 2.56%; in [11], 0.0576%.

On to `CCc1ncc2c(n1)CN(Cc1nc(-c3ccsc3)oc1C)CC2`, for which the Percent Effect in assay [1] was -6.04%; in assay [2] it was -18.4%; in assay [3], -33%; in assay [4], 12.2%; in [5], -1.77%; in [6], -0.719%. Further, the Percent Effect in assay [7] is 9.73%; in assay [8] it was -1.35%; in assay [9], 19.2%; in assay [10], 16.1%; in [11], 2.49%.

For `CCN(c1ccc(C(=O)NCCCN2CCCC2)cc1)S(=O)(=O)CC`, the Percent Effect in assay [1] was -0.13%; in assay [2], 5.26%; in assay [3], -1.17%; in assay [4] it was -1.94%; in assay [5] it was -9.83%; in assay [6], -7.1%. For the same molecule, the Percent Effect in assay [7] is 14.1%; in [8], -5.53%; in assay [9], 4.25%; in [10], 7.79%; in assay [11] it was -3.78%.

With `Cc1cnc(N)c(C(=O)C2CCN(C(=O)c3ccccc3F)CC2)c1`, the Percent Effect is -7.77% in [1]; 13.3% in assay [2]; 4.93% in assay [3]; 7.45% in assay [4]; 2.76% in assay [5]; -2.56% in assay [6]. Besides, the Percent Effect is 6.26% in assay [7]; 33% in assay [8]; 7.45% in [9]; 8.97% in [10]; -6.49% in assay [11].

As for `CCc1nc(C(=O)N2CCN(C)CC2C)nn1-c1ccccc1Cl` (stereo not given), the Percent Effect in [1] is -3.02%; in assay [2], 15.8%; in assay [3] it was 15.7%; in assay [4], -9.77%; in assay [5], -7.19%; in [6], 0.36%. In addition, the Percent Effect in assay [7] is 8.04%; in assay [8], 12.9%; in assay [9], 5.42%; in [10], 11.1%; in assay [11] it was -9.77%.

Turning to `O=C(CN1CCCCC1Cn1cncn1)NCCC1=CCCCC1` (stereo not given), the Percent Effect in [1] was -9.27%; in assay [2] it was 7.59%; in assay [3], -1.31%; in assay [4], 4.8%; in [5], -2.55%; in [6], -0.76%. For the same molecule, the Percent Effect in [7] was -4.5%; in assay [8], 30.9%; in assay [9] it was 2.46%; in assay [10], -3.8%; in [11], -6.11%.
